Test [1] relates to DLD1. The test can be described thus: cell viability (CellTiter-Glo) relative to plate median (fraction of plate median); higher = more viable cells. The note with it: 5 µM; treatment time 24 h; reporter: 7TFP. Put shortly: (§1)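 Colorectal cancer cells stably transduced with lentiviral TCF/Wnt firefly luciferase reporters were seeded in 384-well plates and dosed 24 h later with library compounds at a final 5 µM for 24 h. Firefly luciferase or CellTiterGlo luminescence was then read on a Tecan F500 from parallel plates. Signals were normalised per well to the plate median without log transformation, additively in webcellHTS2, and averaged over two independent replicates.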
In general terms: Cellular ATP, detected with luciferase, serves as a proxy for viable cell number.

Another test has as its system HCT116. The description is as above. The note with it: 5 µM; treatment time 24 h; reporter: TCF4/Wnt. Put shortly:
as §1

Test [2] relates to SW480. Described as above. The note with it: 5 µM; treatment time 24 h; reporter: 7TFP. Put shortly: as §1
In test [3] the test system is DLD1. The test can be described thus: TCF/Wnt firefly luciferase reporter signal relative to plate median (fraction of plate median); higher = higher Wnt reporter signal. Conditions: 5 µM; treatment time 24 h; reporter: 7TFP. Put shortly:
as §1
For orientation: A reporter such as luciferase makes a cellular process visible.

Test [4] concerns SW480. The description is as above. The note with it: 5 µM; treatment time 24 h; reporter: 7TFP. Put shortly:
as §1

30 molecules from the supplement of paper PMC6522484 can be followed below.

± gives the standard deviation of the averaged measurements.

For the molecule `COc1cc([C@@H]2c3cc4c(cc3[C@@H](O[C@@H]3O[C@@H]5CO[C@@H](c6cccs6)O[C@H]5[C@H](O)[C@H]3O)[C@H]3COC(=O)[C@H]23)OCO4)cc(OC)c1O`, the cell viability came out at 0.946 ± 0.047 in the test with DLD1 [1], 0.747 ± 0.0014 in the test with HCT116 and 0.952 ± 0.14 in the test on SW480 [2]. Further, the “TCF/Wnt firefly luciferase reporter signal” value with DLD1 [3] came to 0.738 ± 0.032; in the test with SW480 [4], 0.868.
On the same counts, the results for `Cc1cc(-c2ccccc2)nnc1NCCN1CCOCC1` are 1.005 ± 0.0071, 0.946 ± 0.077, 1.03 ± 0.014, 1.02 ± 0.035 and 1.05 ± 0.057.
On the same counts, the results for `C/C1=C\CCC(=O)C2CC(C)(C)C2CC1` (stereo not given) are 0.9755 ± 0.00071, 0.908 ± 0.14, 0.939 ± 0.012, 0.918 ± 0.098 and 1.004 ± 0.0078.
As to `COc1ccc2c(=O)ccoc2c1`, the cell viability in the test on DLD1 [1] came to 0.979 ± 0.059; in the test with HCT116, 0.933 ± 0.11; with SW480 [2], 0.942 ± 0.0071. The figures for the “TCF/Wnt firefly luciferase reporter signal” value in the test with DLD1 [3] and in the test on SW480 [4] were 1.03 ± 0.021 and 1.05 ± 0.1, respectively.
The matching figures for `COc1ccc2c(c1OC)C(=O)O[C@@H]2[C@H]1c2c(cc3c(c2OC)OCO3)CCN1C`: 0.9895 ± 0.0092, 0.879 ± 0.0099, 0.995 ± 0.0014, 0.973 ± 0.17 and 0.945 ± 0.15.
The matching figures for `CN(C)CCOc1ccc(/C(=C(/CCCl)c2ccccc2)c2ccccc2)cc1`: 0.947 ± 0.034, 1.02 ± 0.062, 0.977 ± 0.047, 0.962 ± 0.12 and 1.05 ± 0.073.
Take `CC1(C)O[C@@H]2C[C@H]3[C@@H]4CCC5=CC(=O)CC[C@]5(C)[C@@]4(F)[C@@H](O)C[C@]3(C)[C@]2(C(=O)CCl)O1`: the results for the cell viability in the test with DLD1 [1], with HCT116 and in the test with SW480 [2] were 0.921 ± 0.12, 0.925 ± 0.074 and 0.977 ± 0.061, respectively. The entries for the “TCF/Wnt firefly luciferase reporter signal” value in the test on DLD1 [3] and in the test with SW480 [4] were 0.927 ± 0.042 and 1.01 ± 0.066, respectively.
For the molecule `CC(=O)N[C@@H](C=O)[C@@H](O)[C@H](O)[C@H](O)CO`, the cell viability with DLD1 [1] is 1.04 ± 0.021; in the test with HCT116, 1.06 ± 0.014; with SW480 [2], 0.945 ± 0.013. In addition, the “TCF/Wnt firefly luciferase reporter signal” value was 1.18 ± 0.035 with DLD1 [3] and 1.2 ± 0.057 in the test on SW480 [4].
The matching figures for `COc1c(N2C[C@@H]3CCCN[C@@H]3C2)c(F)cc2c(=O)c(C(=O)O)cn(C3CC3)c12`: 0.861 ± 0.14, 1.02, 1.02 ± 0.069, 1.1 ± 0.042 and 1 ± 0.013.
As to `CON`, the cell viability in the test with DLD1 [1] stood at 1.03 ± 0.093; in the test with HCT116, 1.01 ± 0.046; in the test with SW480 [2] it was 0.984 ± 0.018. Also, the “TCF/Wnt firefly luciferase reporter signal” value was 0.982 ± 0.04 in the test on DLD1 [3] and 0.981 ± 0.027 in the test on SW480 [4].
On the same counts, the results for `Nc1cc(C(Cl)=C(Cl)Cl)c(S(N)(=O)=O)cc1S(N)(=O)=O` are 0.9995 ± 0.00071, 1.125 ± 0.0071, 1.03 ± 0.014, 1.17 ± 0.11 and 1.1 ± 0.078.
On the same counts, the results for `Nc1ccc(S(N)(=O)=O)cc1` are 1.04 ± 0.081, 0.975 ± 0.031, 1.065 ± 0.0071, 1.04 and 1.02 ± 0.073.
`O=C(O[C@@H]1Cc2c(O)cc(O)cc2O[C@@H]1c1cc(O)c(O)c(O)c1-c1c([C@H]2Oc3cc(O)cc(O)c3C[C@H]2OC(=O)c2cc(O)c(O)c(O)c2)cc(O)c(O)c1O)c1cc(O)c(O)c(O)c1`: the cell viability turned out to be 1.08 ± 0.05 in the test with DLD1 [1], 1.15 ± 0.12 with HCT116 and 1.035 ± 0.0071 in the test on SW480 [2]. In addition, the “TCF/Wnt firefly luciferase reporter signal” value came to 1.03 ± 0.11 in the test on DLD1 [3] and 1.01 ± 0.047 in the test with SW480 [4].
On the same counts, the results for `C/C=C/C/C=C/CCC(=O)[C@H]1O[C@H]1C(N)=O` [Cerulenin] are 0.927 ± 0.092, 0.951 ± 0.069, 0.946 ± 0.018, 1.01 ± 0.11 and 0.993 ± 0.025.
The matching figures for `CCCCCCCCCCC[C@@H](C[C@@H]1OC(=O)[C@H]1CCCCCC)OC(=O)[C@H](CC(C)C)NC=O`: 0.83 ± 0.15, 1.03 ± 0.12, 0.972 ± 0.018, 1.01 ± 0.13 and 0.933 ± 0.023.
On the same counts, the results for `N=C(N)NCCCCN` are 1 ± 0.054, 1.15 ± 0.014, 1.02 ± 0.058, 1.02 ± 0.04 and 1.09 ± 0.071.
`COc1ccc(C(=O)CC(=O)c2ccc(C(C)(C)C)cc2)cc1`: the cell viability with DLD1 [1] turned out to be 0.879 ± 0.2; in the test on HCT116 it was 0.904 ± 0.032; with SW480 [2], 1.01 ± 0.021. For the same molecule, the “TCF/Wnt firefly luciferase reporter signal” value was 1 ± 0.098 with DLD1 [3] and 1.04 ± 0.18 in the test with SW480 [4].
The matching figures for `CCc1c(O)cc(C(C)CC)oc1=O` (stereo not given) [Germicidin]: 1.02 ± 0.014, 0.92 ± 0.034, 0.965 ± 0.05, 0.946 ± 0.16 and 1.06 ± 0.09.
The matching figures for `CC(=O)Nc1nnc(S(N)(=O)=O)s1`: 0.981 ± 0.055, 0.907 ± 0.11, 0.989 ± 0.016, 0.865 ± 0.044 and 1.09 ± 0.092.
On to `C[C@@H]1CC[C@H]2[C@](C)(CO)[C@@H](O)CC[C@]2(C)[C@@]12CC[C@@](CO)(CCO)O2`, for which the cell viability was found to be 0.994 ± 0.052 in the test on DLD1 [1], 1.02 ± 0.049 in the test on HCT116 and 0.9945 ± 0.0078 with SW480 [2]. In addition, the “TCF/Wnt firefly luciferase reporter signal” value was determined as 1.01 ± 0.043 in the test on DLD1 [3] and 1.02 ± 0.014 in the test on SW480 [4].
On the same counts, the results for `CC(=O)OCC(=O)[C@H]1CC[C@H]2[C@@H]3CCC4=CC(=O)CC[C@]4(C)[C@H]3CC[C@]12C` are 0.952 ± 0.082, 0.961 ± 0.13, 0.974 ± 0.0014, 1.11 ± 0.05 and 0.93 ± 0.059.
In the case of `C[N+]1(C)C[C@H](O)C[C@H]1C(=O)[O-]`, the cell viability in the test with DLD1 [1] came out at 1.03 ± 0.014; in the test on HCT116, 0.985 ± 0.035; in the test on SW480 [2] it was 0.967 ± 0.0099. Further, the figures for the “TCF/Wnt firefly luciferase reporter signal” value with DLD1 [3] and with SW480 [4] were 1.06 ± 0.035 and 0.869 ± 0.025, respectively.
For the molecule `CN(C)CCC(c1ccccc1)c1ccccn1` (stereo not given), the cell viability with DLD1 [1] worked out at 0.973 ± 0.039; in the test with HCT116, 1 ± 0.18; with SW480 [2], 0.963 ± 0.032. For the same molecule, the “TCF/Wnt firefly luciferase reporter signal” value with DLD1 [3] was 1.16 ± 0.035; in the test with SW480 [4], 1.055 ± 0.0071.
In the case of `COc1c(CC(=O)c2cc3c(cc2O)OC(C)(C)C(O)C3)ccc2c1C=CC(C)(C)O2` (stereo not given), the cell viability in the test on DLD1 [1] was 1.02 ± 0.03; in the test on HCT116 it was 1.02 ± 0.035; in the test with SW480 [2], 0.911 ± 0.021. Also, the “TCF/Wnt firefly luciferase reporter signal” value in the test with DLD1 [3] was determined as 0.941 ± 0.039; in the test with SW480 [4] it was 0.929 ± 0.08.
The matching figures for `Nc1nc(=O)c2nc(CNc3ccc(C(=O)N[C@@H](CCC(=O)O)C(=O)O)cc3)cnc2[nH]1`: 1.07 ± 0.057, 0.977 ± 0.075, 1.03 ± 0.044, 1.01 ± 0.098 and 1.05 ± 0.12.
On the same counts, the results for `CCOc1ccc(NC(C)=O)cc1` are 0.956 ± 0.12, 1.065 ± 0.0071, 1 ± 0.021, 1.01 ± 0.08 and 1.06 ± 0.05.
`CCOC(=O)[C@H](CCc1ccccc1)N[C@@H](C)C(=O)N1[C@H](C(=O)O)C[C@H]2CCCC[C@@H]21`: the results for the cell viability with DLD1 [1], in the test with HCT116 and with SW480 [2] were 0.923 ± 0.14, 1.02 ± 0.068 and 0.98 ± 0.026, respectively. Besides, the “TCF/Wnt firefly luciferase reporter signal” value amounted to 0.912 ± 0.052 in the test with DLD1 [3] and 0.974 ± 0.093 with SW480 [4].
The matching figures for `C[n+]1cc2c3c(ccc2c2ccc4cc5c(cc4c21)OCO5)OCO3`: 1.02 ± 0.021, 1.08 ± 0.12, 0.99 ± 0.043, 1 ± 0.081 and 0.981 ± 0.011.
On the same counts, the results for `CCn1cc(C(=O)O)c(=O)c2cnc(N3CCCC3)nc21` are 0.983 ± 0.025, 1 ± 0.029, 0.955 ± 0.02, 0.856 ± 0.055 and 0.978 ± 0.046.
Take `CC(C)C[C@@H]1NC(=O)[C@H](C)NC1=O` [cyclo(alanylleucyl)]: the values for the cell viability in the test with DLD1 [1], with HCT116 and in the test with SW480 [2] were 0.998 ± 0.046, 1.02 ± 0.11 and 0.998 ± 0.045, respectively. The “TCF/Wnt firefly luciferase reporter signal” value in the test on DLD1 [3] came to 0.994 ± 0.0028; in the test on SW480 [4], 0.987 ± 0.1.
